Test results as given in PubChem BioAssay AID1851 (National Center for Advancing Translational Sciences (NCATS), 2009).
In all, about 16,000 compounds went through this assay and about 4,000 (25%) were called active. Not shown: some 26% with an inconclusive outcome. The list is a sample of the results. Unmarked numbers belong to inactive results. Calls follow the shape of the dose curve; as a rule, active = well fitted curve in the direction sought with a large enough effect; inconclusive = small, poorly fitted or top-dose-only effect, or effect the other way; inactive = no such curve, though single readings can be large or run the other way.

target: Cytochrome P450 2C9 (Homo sapiens) (UniProt P11712); assay: Cytochrome panel assay with activity outcomes; conditions: recombinant CYP, pro-luciferin dealkylation, luminescence, p450-cyp2c9; series mostly up to 57.1 µM; activity, negative = inhibition: at the top concentration
Sequence (P11712 whole entry, looked up): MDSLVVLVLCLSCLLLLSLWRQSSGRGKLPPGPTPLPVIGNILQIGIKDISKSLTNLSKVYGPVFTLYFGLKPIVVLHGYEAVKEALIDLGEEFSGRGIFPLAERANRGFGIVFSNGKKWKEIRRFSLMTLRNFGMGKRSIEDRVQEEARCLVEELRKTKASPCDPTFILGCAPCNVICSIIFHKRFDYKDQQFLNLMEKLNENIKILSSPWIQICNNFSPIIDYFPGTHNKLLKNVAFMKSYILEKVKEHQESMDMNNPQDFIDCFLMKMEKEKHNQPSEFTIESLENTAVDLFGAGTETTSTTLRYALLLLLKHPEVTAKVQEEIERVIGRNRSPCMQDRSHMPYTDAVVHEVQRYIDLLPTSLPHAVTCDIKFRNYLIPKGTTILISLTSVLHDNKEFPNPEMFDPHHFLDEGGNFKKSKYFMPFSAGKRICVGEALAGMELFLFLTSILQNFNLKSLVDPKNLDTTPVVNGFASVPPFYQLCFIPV
% is scaled to controls: 0 for no effect and ±100 for the full control effect.

Question: For `O=S(=O)(Nc1ccc(Cc2ccncc2)cc1)c1cccs1`, which AC50 is on record?
Answer: 0.02 µM (active)

Question: With `CCOc1ccc2c(ccc(/C=C\c3cc(C)c4cccnc4c3O)[n+]2C)c1` as the compound, how does the activity, negative = inhibition read?
Answer: 5.89% [at 11.4 µM]

Question: `NC(=O)NC(=O)[C@H]1CCCC[C@@H]1C(=O)O` was tested. Which activity, negative = inhibition did it give?
Answer: 7.71% [at 11.4 µM]

Question: Which AC50 does the source give for `CCOC(=O)C(C)Sc1ncc(OC)c(Sc2ccc(Cl)cc2)n1` (centres undefined) here?
Answer: 2.51 µM (active)

Question: How did the “activity, negative = inhibition” value turn out when `COCCn1c(=O)c(-c2cn(C)c3ccccc23)nc2cnc(Oc3cccc(Cl)c3)nc21` was run?
Answer: -20.2%

Question: With `CCOC(=O)COc1c(OC)cc(Cl)cc1C1Nc2ccccc2C(=O)N1c1ccc(F)cc1` (centres undefined) as the compound, how does the AC50 read?
Answer: 0.282 µM (active)

Question: How did the activity, negative = inhibition turn out when `O=C(O)[C@@H]1[C@@H]2C[C@@H]3[C@@H](OC(=O)[C@@H]31)[C@H]2Br` was run?
Answer: -8.47% [at 11.4 µM]

Question: Which activity, negative = inhibition does the source give for `O=C(O)CNc1ccc(C(=O)O)cc1` here?
Answer: 3.72% [at 11.4 µM]

Question: `COc1ccc2c(c1)Cc1sc(NC(=O)c3ccco3)nc1-2` was tested. Which AC50 did it give?
Answer: 10 µM (active)

Question: For `O=[N+]([O-])c1ccc2nc(-c3ccccc3)n(OCc3ccc(Cl)cc3)c2c1`, which AC50 is on record?
Answer: 4.47 µM (active)

Question: For `CCCCNC(=O)NC1C(NC(=O)NCCCC)N(C)C(=O)N1C` (centres undefined), which “activity, negative = inhibition” value is on record?
Answer: -17%

Question: How did the AC50 turn out when `CC(C)(CNC(=O)c1ccc([N+](=O)[O-])c(Cl)c1)CNC(=O)c1ccc([N+](=O)[O-])c(Cl)c1` was run?
Answer: 0.891 µM (active)

Question: How did the “activity, negative = inhibition” value turn out when `Cc1cccc(C)c1NC(=O)C[N+](C)(C)C` was run?
Answer: -10.4%

Question: How did the activity, negative = inhibition turn out when `Cc1ccccc1-c1cc(NCc2cccnc2)ncn1` was run?
Answer: -13% [at 2.29 µM]

Question: With `COc1ccc(F)cc1S(=O)(=O)NC(Cc1ccccc1)C(N)=O` (centres undefined) as the compound, how does the “activity, negative = inhibition” value read?
Answer: -18.3%

Question: For `COc1cccc(-c2nccc(NCc3cccnc3)n2)c1`, which activity, negative = inhibition is on record?
Answer: 0.577% [at 2.29 µM]

Question: `COCCn1c(=O)c(-c2ccc(F)c(F)c2)nc2cncnc21` was tested. Which “activity, negative = inhibition” value did it give?
Answer: -22.3%

Question: `COc1ccc(NC(=O)COC(=O)c2c3c(nc4ccccc24)CCCC3)cc1` was tested. Which AC50 did it give?
Answer: 7.08 µM (active)

Question: `CN1CCN(c2cc(-c3ccc(N(C)C)cc3)ncn2)CC1` was tested. Which activity, negative = inhibition did it give?
Answer: 14.3% [at 2.29 µM]

Question: For `CCCC[C@@H]1C[C@H]1C(NC(=O)c1cccs1)c1ccc(Cl)cc1` (some centres undefined), which AC50 is on record?
Answer: 1 µM (active)

Question: For `COc1ccc(-n2c(=O)c(CCc3ccccc3)nc3cnc(N(C)C)nc32)cc1`, which “activity, negative = inhibition” value is on record?
Answer: 11.8%

Question: `CC1CCC(NC(=O)CC(C)(C)Cc2nc3ccccc3c(=O)[nH]2)CC1` (centres undefined) was tested. Which AC50 did it give?
Answer: 3.55 µM (active)

Question: `Cc1cccc(NC(=O)NNC(=O)c2cc(-c3ccccc3Cl)nc3ccccc23)c1` was tested. Which AC50 did it give?
Answer: 1.58 µM (active)

Question: For `C[C@@H](C(=O)Nc1ccc2ccccc2c1)[C@H]1C[C@]1(C)[C@H](NC(=O)OCc1ccccc1)c1ccccc1`, which AC50 is on record?
Answer: 1.58 µM (active)

Question: With `COc1cc(Cl)c(CC(=O)c2c[nH]c3ccccc23)cc1OC` as the compound, how does the “activity, negative = inhibition” value read?
Answer: -14.5% [at 11.4 µM]

Question: For `O=C(O)c1ccc2c(c1)C(=O)N(C(Cc1ccc(O)cc1)C(=O)O)C2=O` (centres undefined), which “activity, negative = inhibition” value is on record?
Answer: -5.05%

Question: For `Cc1noc(C)c1C(=O)N1CCC2(CCN(C(=O)NC(C)C)CC2)CC1`, which AC50 is on record?
Answer: inactive

Question: Which “activity, negative = inhibition” value does the source give for `CCN1CCc2c(sc(N)c2C(N)=O)C1` here?
Answer: -3.22%

Question: For `CC(C)NC(=O)CC(=O)N/N=C/c1ccc(F)cc1`, which “activity, negative = inhibition” value is on record?
Answer: -8.73%

Question: `O=c1c(-c2nnc(SCc3ccc(Cl)cc3Cl)o2)cccn1Cc1ccccc1` was tested. Which AC50 did it give?
Answer: 11.2 µM (active)

Question: Which activity, negative = inhibition does the source give for `CCCNC(=O)OC[C@@H]1O[C@H](c2ccccc2)C=C[C@@H]1Oc1ccc(OC)cc1` here?
Answer: -29.7% [at 11.4 µM]

Question: How did the AC50 turn out when `CCN(CC)Cc1c(O)ccc2c(=O)c(Oc3ccccc3OC)coc12` was run?
Answer: 7.94 µM (active)

Question: Which “activity, negative = inhibition” value does the source give for `CNCCNS(=O)(=O)c1cccc2cnccc12` here?
Answer: -29.4%

Question: How did the AC50 turn out when `O=C1C(Cl)=C(Nc2ccc(S(=O)(=O)Nc3ccccn3)cc2)C(=O)c2ccccc21` was run?
Answer: 2 µM (active)

Question: `CCN1CCN(CCCNC(=O)c2cc3cc4ccc(OC)cc4nc3o2)CC1` was tested. Which “activity, negative = inhibition” value did it give?
Answer: 6.59%

Question: For `COc1ccc(C(O)c2nccn2Cc2ccccc2)cc1` (centres undefined), which “activity, negative = inhibition” value is on record?
Answer: -11.9%

Question: How did the AC50 turn out when `CCOC(=O)C1=C(C)C(c2ccccc2OC)NC(=S)N1` (centres undefined) was run?
Answer: 15.8 µM (active)

Question: `O=C(O)[C@@H]1[C@H](C(=O)O)[C@H]2C(=O)C=C[C@H]1N2Cc1ccccc1` was tested. Which activity, negative = inhibition did it give?
Answer: 4.11% [at 11.4 µM]

Question: With `C=CCn1cc(Cl)c(=O)n(CC=C)c1=O` as the compound, how does the “activity, negative = inhibition” value read?
Answer: -24.2%

Question: `c1ccc(C2=NN[C@@H]3c4ccccc4-c4ccccc4N3C2)cc1` was tested. Which “activity, negative = inhibition” value did it give?
Answer: 6.37% [at 11.4 µM]

Question: With `COc1ccc(-n2c(=O)c(-c3ccc(F)c(F)c3)nc3cncnc32)cc1` as the compound, how does the “activity, negative = inhibition” value read?
Answer: 3.26%

Question: Which activity, negative = inhibition does the source give for `c1ccc(/C(=N/Nc2nc3ccccc3s2)c2ccccn2)cc1` here?
Answer: -23.7% [at 11.4 µM]

Question: Which AC50 does the source give for `Cc1ccc(C)c(N(CC(=O)NC2CCCC2)C(=O)c2cc3cc4cccc(C)c4nc3s2)c1` here?
Answer: 0.447 µM (active)

Question: Which AC50 does the source give for `CCOCC(=O)Nc1cc(C(=O)Nc2ccccc2)ccc1Cl` here?
Answer: 5.62 µM (active)
